# Shown are actives, neighbours in structure and some others; about 27% of the full set was active somewhere.
# CYP2C19 activ: increases human CYP2C19 enzyme activity. P33261. recombinant CYP2C19, luciferin-H EGE luminescence; active compounds read high; 0 = fully inhibited enzyme, 1 = untreated enzyme. activation factor at 5 µM. 96,000 tested, under 10 active. AID 1025;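 active = activation factor of at least 2 at 5 µM in the primary screen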
# CYP2C9 inhib: inhibitors of human CYP2C9; P11712; CYP2C9 Supersomes, luciferin-H conversion, luminescence; inhibition, % at 5 µM; 96,000 compounds, 20% hits;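 active = blocking of liver enzyme CYP2C9 beyond about 50% at 5 µM, limit read from the data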
# PTK2B oligo ant: blocks oligomerization of human Pyk2 in cells; Q293 cells, Pyk2 FERM NanoBiT luminescence; active compounds read low; z-score (the deposit names both 25 µM and 10 µM); 99,000 compounds, 0.83% hits; AID 1347419;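 active = Z-score of -3 or lower, scaled per plate to the spread of control and sample wells; inactive = z-score above -3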;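 note: negative z-score means lost luminescence so less FERM oligomerization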
# CYP2C9 activ: CYP2C9 (human) activation | P11712 | recombinant CYP2C9, luciferin-H conversion, luminescence; active compounds read high; factor 1 = untreated enzyme, 0 = blocked | activation factor at 5 µM | 96,000 compounds, 1.4% hits;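 active = activation factor of 2 or more for CYP2C9 at a 5 µM dose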
# CYP2C19 inhib: inhibitors of human CYP2C19; CYP2C19 Supersomes, luciferin-H EGE luminescence, 30 min; AID 778; inhibition, % at 5 µM; 96,000 compounds, 21% hits;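 active = CYP2C19 inhibition above a set limit at 5 µM in the primary screen, cut at about 50% in these data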
# Cav3 T inh: human Cav3.2 channel inhibition, primary screen. O95180. Cav3.2-expressing cells, Fluo-4 calcium fluorescence FDSS; active compounds read low. B-score at 10 µM. 100,000 compounds, 4% hits. AID 449739;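 active = single-dose well whose peak fluorescence ratio is a statistical outlier from its plate by either plate-standardised score or position-corrected B-score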
# Numbers stand for hits; – = inactive; · = no result shown.
SMILES,CYP2C19 activ,CYP2C9 inhib,PTK2B oligo ant,CYP2C9 activ,CYP2C19 inhib,Cav3 T inh
CCOc1cc(CNCCO)cc(Br)c1OCc1ccc(Cl)cc1Cl,–,–,–,–,–,–
Cc1cccc2cc(-c3ccccc3)c(-c3ccccc3)c[n+]12,·,·,–,·,·,·
COc1cc(C)nc(OCCNS(=O)(=O)c2cc(C)ccc2C)n1,–,–,–,–,82,–
COc1ccc(C2C(C(=O)OCC(=O)NC(C)(C)C)CCC(=O)N2c2ccc(C)cc2)cc1OC (centres undefined),–,–,–,–,–,–
CC1CCC(C(C)C)C(OC(=O)COC(=O)c2cccn2C)C1 (centres undefined),–,80,–,–,91,–
CN1CCN(c2nc3c(c(=O)n(C)c(=O)n3C)n2CC(=O)C23CC4CC(CC(C4)C2)C3)CC1,–,–,–,–,–,–
Cc1nc2c(C(=O)NCc3ccccc3Cl)c[nH]n2c(=O)c1Cl,–,92,–,–,–,–
Fc1ccc(N2CCN(C(c3cccs3)c3nnnn3C3CCCC3)CC2)cc1 (centres undefined),–,98,–,–,96,–
Cc1occc1-c1nnc(SCC(=O)N2CCCc3ccccc32)n1Cc1ccco1,–,50.4,–,–,67.3,–
CC(C)Cn1c(-c2ccco2)n[nH]c1=S,–,–,–,–,–,–
CCOC(=O)c1cnc(SCC(=O)c2ccc3c(c2)OCCO3)nc1N,–,52,–,–,–,–
O=C(NCC1CCCO1)C1c2ccccc2C(=O)N1C1CCCCCCC1 (centres undefined),–,–,–,–,–,·
COc1cc2c(cc1NC(=S)Nc1cccc(C(F)(F)F)c1)oc1ccccc12,–,79,–,–,70,–
Cc1nc2cc(Cl)ccc2n1-c1ccccc1,–,–,–,–,80,–
CCOC(=O)C(C)Sc1nnc(Cc2cc(=O)[nH]c(=O)[nH]2)n1-c1ccc(Cl)cc1 (centres undefined),·,·,·,·,·,–
CC(C)CCCC(C)NS(=O)(=O)Cc1ccccc1 (centres undefined),–,92,–,–,55,–
CCOC(=O)c1ccc(NC(=O)NC2CC3CCC(C2)N3Cc2nnnn2Cc2ccco2)cc1 (centres undefined),–,–,–,–,–,-6.1
COC(=O)c1[nH]c2ccc(C)cc2c1NC(=O)CN1CCN(c2ccc(F)cc2)CC1,–,–,–,–,–,–
CC(NC(=O)NC1CCCCC1)C(c1cccs1)N1CCN(C)CC1 (centres undefined),–,–,·,–,–,–
Cc1nc2c(c(=O)n1CCC1=CCCCC1)c1nc3ccccc3nc1n2/N=C/c1ccccc1,–,–,–,–,–,·
CC1CCN(c2ccc(/C=N/n3nnnc3N)cc2[N+](=O)[O-])CC1,·,·,–,·,·,–
Cc1ccc(Cn2nnc3c(=O)[nH]c(C4CCN(S(=O)(=O)c5ccccc5)CC4)nc32)cc1,–,79,–,–,–,–
Cc1ccc(SCCC(=O)N2CCOCC2)cc1,–,–,–,–,95,–
O=S(=O)(NCC1CCCO1)c1cc(Cl)ccc1Br (centres undefined),–,–,–,–,–,–
O=C(COc1ccccc1)NCCn1ccc2ccccc21,·,·,–,·,·,–
SMILES,CYP2C19 activ,CYP2C9 inhib,PTK2B oligo ant,CYP2C9 activ,CYP2C19 inhib,Cav3 T inh
Cc1nc2c(cnn2-c2ccccc2Cl)c(=O)n1-c1ccc(N2CCC(C)CC2)cc1,–,–,–,–,72,–
CCn1c(SCc2ccc(Cl)cc2Cl)nc2nc3c(cc2c1=O)CCCC3,–,–,–,–,–,–
COc1cc(-c2noc(CCCC(=O)NCc3ccco3)n2)cc(OC)c1OC,·,·,–,·,·,–
O=C1c2ccccc2C(=O)N1CCc1nc(-c2cccnc2)no1,–,–,–,–,51,–
Cc1ccccc1Cn1nnc(C(=O)Nc2cccc(C)c2C)c1N,–,–,–,–,54,·
O=C(NCCN1CCOCC1)C1(C(F)(F)F)C/C(=C\Cc2ccccc2)CCCO1 (centres undefined),·,·,·,·,·,–
Cc1ccc2c(c1)N(Cc1ccncc1)C(=O)C(C)O2 (centres undefined),–,88.7,–,–,80.6,–
CCCCC(=O)Nc1nc(C)c(-c2csc(Nc3cc(OC)ccc3OC)n2)s1,–,79.0,·,–,–,–
CCOC(=O)C(NC(C)=O)(N1CCOCC1)C(F)(F)F (centres undefined),–,–,·,–,–,–
O=C(NC(=S)N(CCCCO)C1CCCCC1)c1sc2ccccc2c1Cl,–,54,–,–,–,–
COC(=O)C(/C=N/OCc1ccc([N+](=O)[O-])cc1)NC(=O)c1cccc(Cl)c1 (centres undefined),–,61,–,–,79,–
CCCOc1ccc(C(=O)N2CCN(c3ccc(NC(=O)CC)cc3Cl)CC2)cc1,–,86,–,–,96,–
COc1ccccc1-n1cnc2cc(NCc3cccs3)ccc21,–,–,–,–,70,–
